Nrf2 block: Nrf2 qHTS screen for inhibitors; A549 ARE-Fluc reporter, luciferase luminescence, 18-24 h; Potency, µM (top dose mostly 46 µM), for the others: top-dose activity change, negative = inhibition, actives largely listed as inhibitors; hit rate 2.1% among 360,000; AID 504444, 2011; also: % is scaled to controls: 0 for no effect and ±100 for the full control effect; nearly all actives have a fitted effect of over 60% in size
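Nrf2 activity is the BugLite luminescence, read 15 min after reagent at room temperature, following CellTiter-Fluor cytotoxicity readout (30 min, 37C). Compound titrations were applied for 18-24 h to 5000 A549 ARE_Fluc cells/well in 5% FBS OPTI-MEM.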
GALK inhibitor: qHTS Assay for Inhibitors of Human Galactokinase (GALK) | P51570 | Purified GALK, Kinase-Glo residual ATP luminescence | Potency, µM (highest dose often 57.5 µM), for inactives: top-dose activity change, negative = inhibition, hits mostly inhibitors | hit rate 0.007% among 270,000 | AID 1868, 2009; also: % is scaled to controls: 0 for no effect and ±100 for the full control effect
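Galactose (100 uM) and ATP (35 uM) were turned over by 5 nM GALK for 1 h at RT. Kinase-Glo Plus then converted the remaining ATP into a luminescent signal.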
TrxR1 substrate: qHTS Assay for Substrates of Mammalian Selenoprotein Thioredoxin Reductase 1 (TrxR1): qHTS. Potency, µM (series often up to 114 µM), without a hit: at the top dose activity change, negative = substrate turnover. hit rate 0.01% among 390,000. Thioredoxin reductase 1, cytoplasmic (Rattus norvegicus), O89049. purified TrxR1 substrate turnover, NADPH consumption readout; also: % is scaled to controls: 0 for no effect and ±100 for the full control effect; nearly all actives have a fitted effect of over 50% in size
Target sequence (O89049 whole entry, looked up): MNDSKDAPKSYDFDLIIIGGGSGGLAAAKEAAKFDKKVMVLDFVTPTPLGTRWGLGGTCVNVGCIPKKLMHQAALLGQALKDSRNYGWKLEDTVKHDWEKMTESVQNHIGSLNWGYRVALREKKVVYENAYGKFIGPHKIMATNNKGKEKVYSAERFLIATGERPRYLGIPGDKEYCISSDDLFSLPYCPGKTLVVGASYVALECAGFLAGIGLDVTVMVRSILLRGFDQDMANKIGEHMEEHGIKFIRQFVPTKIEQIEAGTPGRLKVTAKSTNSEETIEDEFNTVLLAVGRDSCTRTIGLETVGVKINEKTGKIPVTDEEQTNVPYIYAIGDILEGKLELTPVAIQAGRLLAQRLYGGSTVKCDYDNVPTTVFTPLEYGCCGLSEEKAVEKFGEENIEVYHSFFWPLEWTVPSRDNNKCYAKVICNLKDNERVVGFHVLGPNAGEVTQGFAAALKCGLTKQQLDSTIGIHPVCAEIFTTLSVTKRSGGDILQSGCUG
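Rat TrxR1, dispensed at 90 nM, was prereduced with 400 uM NADPH (final) for 5 min at ~22 deg C, then incubated with compound 15 min before 400 uM selenite. A first-read NADPH fluorescence drop versus no-compound background flagged substrates.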
rTrxR1 inhibitor: qHTS Assay for Inhibitors of Mammalian Selenoprotein Thioredoxin Reductase 1 (TrxR1): qHTS; Thioredoxin reductase 1, cytoplasmic (Rattus norvegicus), O89049; recombinant rTrxR1, NADPH fluorescence consumption, selenite substrate; Potency, µM (highest dose often 114 µM), without a hit: at the highest dose activity change, negative = inhibition, usual class: inhibitors; hit rate 1% among 390,000; AID 588453, 2011; also: % is scaled to controls: 0 for no effect and ±100 for the full control effect; nearly all actives have a fitted effect of over 65% in size
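Rat TrxR1 (90 nM in the dispensed reagent) was pre-reduced with 400 uM NADPH for 5 min at room temperature, then incubated with compound for 15 min. After 400 uM selenite was added, NADPH fluorescence (Ex 340/Em 450 nm) was followed for 8 min.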
A549 viability: Nrf2 qHTS screen for inhibitors: counterscreen for cytotoxicity | A549 ARE-Fluc cells, CellTiter-Fluor viability, 18-24 h | Potency, µM (highest dose often 46 µM), for inactives: at the highest dose activity change, negative = cytotoxicity, usual class: inhibitors | hit rate 0.16% among 390,000 | AID 504648, 2011; also: % is scaled to controls: 0 for no effect and ±100 for the full control effect
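A549 ARE_Fluc cells in 5% FBS OPTI-MEM were exposed to compounds in concentration-response for 18-24 h at 37 deg C. Viability was read by CellTiter-Fluor fluorescence (Ex 405/Em 525) after 30 min, before the luciferase read.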
Nrf2 ARE act: qHTS of Nrf2 Activators; hit rate 0.31% among 410,000; AID 624171, 2012; Potency, µM (doses to about 46.1 µM), without a hit: top-dose activation, most hits filed as activators; AREc32 ARE-luciferase reporter (MCF7-derived line), luminescence, 24 h; also: % of control where 0% means no effect; nearly all actives have a fitted effect of over 65% in size
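Nrf2 activation is followed as ARE-luciferase induction in the AREc32 line after one day of compound treatment; luminescence is read with Steady-Glo.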
Numbers without * were called inactive; ? = inconclusive; / = no result given; [ ] = remark or other dose. Most compounds without a hit are left out; they make up all but 3% or so of the library. Calls follow the shape of the dose curve; as a rule, active = well fitted curve in the direction sought with a large enough effect; inconclusive = small, poorly fitted or top-dose-only effect, or another doubt; inactive = no such curve, though single readings can be large; an effect the other way counts as inactive or inconclusive. Potency is read from the fitted curve at half-maximal effect.

SMILES | Nrf2 block | GALK inhibitor | TrxR1 substrate | rTrxR1 inhibitor | A549 viability | Nrf2 ARE act
O=C(CNC(=O)c1ccncc1)OC(C(=O)Nc1cc(C(F)(F)F)ccc1Cl)c1ccccc1 (stereo not given) | ? | / | / | / | 16% | /
Cc1ccc(-n2c(CCC(=O)O)ccc2-c2cccs2)cc1C | 17% | 1% | 15% | 45µM* | 6% | 5%
CC1Cc2cc(S(=O)(=O)NCCc3ccccc3)ccc2N1C(=O)C1CCC1 (stereo not given) | ? | / | 1% | 10% | 13% | 4%
CC(=O)c1ccc(N2CCN(C(=O)C3CCCN(S(=O)(=O)c4ccc(Br)s4)C3)CC2)cc1 (stereo not given) | 16µM* | / | -4% | 7% | -8% | 3%
Cn1c(CSCc2ccc(Cl)cc2)nnc1SCC(=O)Nc1nccs1 | ? | 0% | -2% | -1% | -1% | -1%
COc1cccc(N2CC(NC(=O)COc3ccccc3F)CC2=O)c1 (stereo not given) | / | / | -6%[57.1 µM] | 13%[57.1 µM] | 2% | 1%
Cc1cc(C)cc(OCC(=O)N2N=C(C(F)(F)F)CC2(O)C(C)(C)C)c1 (stereo not given) | -27% | -3% | 0%[57.1 µM] | -2%[57.1 µM] | -14% | 0%
COc1ccc(C(O)(CCc2ccccc2)CCN2CCCCC2)cc1 (stereo not given) | 19% | -1% | 7%[57.1 µM] | 8.9µM* | -14% | 0%
COc1ccc(NC(=O)c2cn(CC(C)C)c(=O)c3cc(OC)c(OC)cc23)cc1Cl | 1%[9.27 µM] | / | -1% | 24% | 2% | 0%
CC(C)c1ccc(NC(=O)c2cc(S(=O)(=O)NC3CCCCC3)ccc2F)cc1 | / | / | -4%[57.1 µM] | 5%[57.1 µM] | ? | -1%
Cc1cc(-c2ccc(C(=O)O)s2)cnc1N | 21% | 1% | 849% | 20µM* | -5% | 0%
O=C(Nc1ccccc1)Nc1ccc(Oc2ncnc3cc(Cl)ccc23)nc1 | -12% | 3% | 7% | 27% | -1% | 0%
CN(C)c1cc[n+](CC(=O)Nc2ccc(OC(F)F)cc2)cc1 | 23µM* | 1% | 1% | 24% | -7% | 2%
Cc1nnc(SCC(=O)N2c3ccccc3C(C)(c3ccccc3)CC2(C)C)s1 (stereo not given) | 23µM* | 1% | -17% | -7% | ? | 4%
CC(=O)Cn1cnc2scc(-c3ccc(C)c(C)c3)c2c1=O | 2% | 0% | -4% | 12% | 24% | 3%
CC(=O)OCC(=O)C1(O)CCC2C3CC(C)C4=CC(=O)C=CC4(C)C3(F)C(O)CC21C (stereo not given) | 0.058µM* | / | 14%[57.1 µM] | 5%[2.29 µM] | 4% | 1%
O=C(Nc1cccc(Cl)c1)c1cc(-c2ccco2)on1 | 5% | 10% | 2% | 12% | -1% | 10%
COc1ccc(C(C2C(=O)CC(C)(C)CC2=O)C2C(=O)CC(C)(C)CC2=O)cc1COCC(F)(F)F | 17% | 0% | 4% | 7.9µM* | -5% | -1%
Cc1ccc(NC(=O)C2CCN(C(=O)c3sc4nc[nH]c(=O)c4c3C)CC2)cc1F | / | / | -1%[57.1 µM] | 2%[57.1 µM] | 5% | 4%
COc1cc(C2Nc3ccccc3-c3cc(C)nn32)ccc1O (stereo not given) | 28% | / | 36% | 20% | 8% | 5%
CCCOc1ccc(C(=O)CCNC(Cc2c[nH]c3ccccc23)C(=O)O)cc1 (stereo not given) | -15% | / | 3% | 1.8µM* | -5% | 5%
COc1ccc(/C(C)=N/NC(=O)c2nnn(-c3nonc3N)c2CN(C)c2ccccc2)cc1 | 16µM* | -6% | 2% | 15% | -13% | 0%
O=C(CSC1=Nc2ccccc2C2=NC(Cc3ccccc3)C(=O)N12)Nc1cccc(Cl)c1 (stereo not given) | / | / | 0%[57.1 µM] | 4%[57.1 µM] | -17% | 1%
O=S(=O)(c1ccc(C(F)(F)F)cc1)N1CCN(S(=O)(=O)c2ccc3c(c2)OCCO3)CC1 | -15% | / | / | / | -3% | /
COC(=O)c1cccc(Cn2c(Cl)c(/C=N/Nc3ccccc3C)sc2=O)c1 | -6% | 0% | -13% | 22µM* | 1% | 17%
SMILES | Nrf2 block | GALK inhibitor | TrxR1 substrate | rTrxR1 inhibitor | A549 viability | Nrf2 ARE act
O=C(N/N=C/C=C\c1ccco1)c1cccnc1 | 14% | -1% | -11% | ? | -11% | ?
COc1ccc(OC)c(/C=C/c2cc3ccccc3cn2)c1 | / | / | -3% | 3% | / | /
COc1ccc(CNC(=O)Cn2nc(C(F)(F)F)c(Br)c2C)cc1 | 13% | -2% | 6% | 36% | 3% | -1%
Cc1cc(C)cc(Cn2ncc(Cl)c(Cl)c2=O)c1 | 5% | 0% | 4% | 6.3µM* | -4% | ?
Cn1nc(C(=O)Nc2cccc(Cl)c2)cc1C(=O)Nc1cccc(Cl)c1 | 13µM* | 4% | 23% | 12% | ? | 0%
COc1ccc(N2C(=O)CC(NCCNc3ccc([N+](=O)[O-])cn3)C2=O)cc1 (stereo not given) | -15% | 1% | -6% | 14µM* | -11% | 0%
CNC(=O)COc1ccccc1C(=O)Nc1ccccc1 | / | / | 7% | 9% | / | /
Cc1ccc(C(=O)N/C(=C\c2ccc(-c3ccccc3[N+](=O)[O-])o2)C(=O)NCCN(C)C)cc1 | -5% | 7% | 1% | 14µM* | -11% | 8%
O=c1c2cnn(-c3ccc(F)cc3)c2ncn1Cc1ccccc1Cl | 11% | / | -1% | 5% | 7% | 0%
CCc1ccc(-c2nc(CS(=O)CC(=O)NCCCN3CCOCC3)c(C)o2)cc1 (stereo not given) | 23% | -4% | 10% | 20µM* | 0% | 3%
CCCN1CNc2c(c(=O)[nH]c(=S)n2CCc2ccc(C)cc2C)C1 | 9% | / | 3% | -13% | 3% | /
O=C(NCCc1nc2ccccc2n1CCOc1ccccc1)C1CCCCC1 | 26µM* | / | 10%[0.0914 µM] | -4% | ? | /
O=C(CSc1ccc2nnc(-c3ccccn3)n2n1)NCc1ccco1 | 13% | 1% | 14% | 45µM* | -4% | ?
COC(=O)c1cc(CSc2nnc(-c3ccccc3)c(-c3ccccc3)n2)oc1C | 21µM* | 1% | 0%[57.1 µM] | -33% | -13% | 2%

Screening data: PubChem BioAssay, National Center for Advancing Translational Sciences (NCATS)
